Screening results as filed in PubChem BioAssay.
Most compounds without a hit are left out; they make up all but 2.8% or so of the library.
Fam108B inh: mouse Fam108B serine hydrolase inhibitors, primary screen, counter-screen for RBBP9 inhibitor project, biochemical, fluorescence polarization. recombinant Fam108B, FP-Rh probe fluorescence polarization. inhibition, % at 9.51 µM. 300,000 tested, 0.33% active. AID 1947, 2009;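 active = inhibition above the screen mean inhibition plus 3 SD, computed separately per campaign, cut at about 18% in these data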;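 note: inhibitors lower polarization as less probe binds the enzyme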
pPAFAH FP inh: pPAFAH enzyme inhibitors, primary screen, biochemical, fluorescence polarization, human. Platelet-activating factor acetylhydrolase (Homo sapiens), Q13093. recombinant pPAFAH, FP-rhodamine probe fluorescence polarization. inhibition, % at 3.39 µM. 330,000 tested, 1.5% active;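 active = inhibition above the mean inhibition across the screen plus 3 SD, cut at about 25% in these data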;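 note: inhibitors block binding of the rhodamine activity-based probe so polarization drops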
Target sequence (Q13093 whole entry, looked up): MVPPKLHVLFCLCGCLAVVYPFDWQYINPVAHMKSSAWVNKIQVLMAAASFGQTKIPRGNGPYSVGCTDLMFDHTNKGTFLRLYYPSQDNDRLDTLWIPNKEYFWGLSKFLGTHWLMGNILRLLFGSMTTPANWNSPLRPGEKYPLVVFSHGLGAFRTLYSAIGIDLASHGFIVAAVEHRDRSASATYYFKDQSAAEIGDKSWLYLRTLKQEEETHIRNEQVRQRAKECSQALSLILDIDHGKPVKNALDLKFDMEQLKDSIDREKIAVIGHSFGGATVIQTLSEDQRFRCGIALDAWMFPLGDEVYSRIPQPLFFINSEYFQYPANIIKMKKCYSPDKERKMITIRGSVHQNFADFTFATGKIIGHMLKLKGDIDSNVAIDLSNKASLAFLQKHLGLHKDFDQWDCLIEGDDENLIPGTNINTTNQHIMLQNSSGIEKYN
PAFAH2 inh: PAFAH2 enzyme inhibitors, primary screen, biochemical, fluorescence polarization, human; recombinant PAFAH2, FP-rhodamine activity probe; inhibition, % at 3.39 µM; 340,000 tested, 0.99% active; AID 492956, 2010;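 active = inhibition above the mean over all tested compounds plus 3 SD, cut at about 30% in these data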;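 note: inhibitors block probe labeling of enzyme so polarization drops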
PAFAH1B3 inh: PAFAH1B3 enzyme inhibitors, primary screen, biochemical, fluorescence polarization, human. Platelet-activating factor acetylhydrolase IB subunit alpha1 (Homo sapiens), Q15102. recombinant PAFAH1B3, FP-rhodamine probe. inhibition, % at 3.39 µM. 340,000 tested, 0.28% active. AID 492972, 2010;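 active = inhibition above the screen-wide average of all tested compounds plus 3 SD, cut at about 25% in these data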
PAFAH1B2 inh: PAFAH1B2 enzyme inhibitors, primary screen, biochemical, fluorescence polarization, human; inhibition, % at 3.39 µM; recombinant PAFAH1B2, FP-rhodamine activity probe; 340,000 tested, 1.2% active;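 active = inhibition above the mean of all tested compounds plus 3 SD, cut at about 24% in these data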
PME-1 primary: PME-1 inhibitors via competitive probe labeling, primary screen, biochemical, fluorescence polarization, FP-Rh probe, HTS; Protein phosphatase methylesterase 1 (Homo sapiens), Q9Y570; 320,000 tested, 0.53% active; AID 2130, 2009; recombinant PME-1; inhibition, % at 5.9 µM;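 active = inhibition above the campaign mean of all compounds plus 3 SD, cut at about 26% in these data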;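 note: competitive labeling of PME-1 active site by serine hydrolase directed probe; inhibitors block probe labeling so polarization falls and inhibition rises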
pPAFAH confirm: pPAFAH (PLA2G7) enzyme inhibitors, confirmation, biochemical, fluorescence polarization, human; inhibition, % at 3.39 µM; recombinant pPAFAH, FP-Rh probe fluorescence polarization; AID 463230, 2010; shares compounds with pPAFAH FP inh; 2,300 tested, 72% active;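 active = mean inhibition of the triplicate above the hit cutoff set for the earlier primary screen, cut at about 25% in these data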
Numbers stand for hits; i = inactive; nt = no result shown.

SMILES	Fam108B inh	pPAFAH FP inh	PAFAH2 inh	PAFAH1B3 inh	PAFAH1B2 inh	PME-1 primary	pPAFAH confirm
N[C@@H](Cc1c[nH]c2ccc(O)cc12)C(=O)O	i	i	i	i	i	i	nt
CCOC(=O)C1=C(N)n2c(s/c(=C/c3ccco3)c2=O)=C(C(=O)OC)C1c1ccco1 (centres undefined)	i	i	i	i	i	i	nt
O=C(/C(=N/N=C/c1ccc(O)c(O)c1O)c1ccccc1)c1ccccc1	i	80	i	i	i	i	85
CCC(=O)N=c1ccn(C2=Nc3ccccc3NC2=C(C#N)C#N)cc1	i	i	i	i	i	i	nt
COc1ccc(-c2csc(NC(=O)c3ccccc3NS(=O)(=O)c3ccc(F)c(F)c3)n2)cc1	i	50	i	i	i	31	39
O=C1CC(=O)N(Cc2ccco2)C(=O)N1	i	37	i	i	i	i	i
O=C(CN1C(=O)C2CC=CCC2C1=O)Nc1ccc(S(=O)(=O)N2CCOCC2)cc1 (centres undefined)	i	i	i	i	i	i	nt
CCOc1cccc(CN2CCC(Oc3ccc(C(=O)NCc4ccccn4)cc3)CC2)c1	i	i	i	i	i	i	nt
Cc1c(NS(=O)(=O)c2cc(C(=O)NCCN(C)C)ccc2Cl)c(=O)n(-c2ccccc2)n1C	i	51	i	i	i	i	i
Cc1ccc(-c2cc(C(=O)N3CCN(c4ccccc4O)CC3)c3ccccc3n2)o1	i	66	i	i	i	i	i
COC(=O)c1cc(O)cc(OC)c1Oc1cc(C)cc(O)c1C(=O)O	i	35	i	i	i	i	i
O=C(COC(=O)c1ccccc1)Nc1ncc([N+](=O)[O-])s1	nt	56	57	26	i	nt	38
COc1ccc(OCC(=O)NC(=S)Nc2ccc(S(=O)(=O)Nc3cc(C)on3)cc2)cc1	i	i	i	i	i	i	nt
Oc1ccc(/C=N/N=C(c2ccccc2)c2ccccc2)c(O)c1O	i	59	i	i	i	i	83
Cc1cc(C)n(CC(C)Nc2nc3nonc3nc2N2CCCCC2)n1 (centres undefined)	i	i	i	i	i	i	nt
COc1cc(/C=N/NC(=O)C(Cc2c[nH]c3ccccc23)NC(=O)OCC(C)C)cc([N+](=O)[O-])c1O (centres undefined)	i	37	i	i	i	i	31
COc1cc(/C=C2/C(=O)NN(c3ccc(Cl)c(Cl)c3)C2=O)cc([N+](=O)[O-])c1O	i	52	36	i	31	i	33
COc1ccc(S(=O)(=O)N2CCN(C(=O)c3cc4c(s3)CCC4)CC2)cc1	nt	43	i	i	i	nt	34
COCCNC(=O)C1CC(=O)N(c2ccc(OC)cc2)C1c1ccc(OC)cc1 (centres undefined)	i	i	i	i	i	i	nt
CCN(CC(=O)Nc1c(F)cccc1F)C(=O)c1ccc(COc2ccccc2)o1	i	i	i	i	i	i	nt
Cc1cc(-c2nnc(SCC(=O)Nc3nc(-c4ccc(Cl)cc4)cs3)o2)no1	i	42	i	i	i	28	i
CCOCCCNC(=O)c1ccc(N2CC3CC(C2)c2cccc(=O)n2C3)c(NC(=O)Nc2cccc(OC)c2)c1 (centres undefined)	i	66	i	i	i	i	66
OCCOCCNc1ncnc2c1c(-c1ccccc1)cn2-c1ccccc1	i	35	i	i	i	i	i
O=C(N/N=C/c1ccncc1)c1ccc2c(c1)OCO2	i	41	i	i	i	i	i
O=C(CCCNC(=O)c1ccc(Cl)cc1)Nc1ccc(F)c(S(=O)(=O)N2CCOCC2)c1	nt	i	i	i	i	i	nt
SMILES	Fam108B inh	pPAFAH FP inh	PAFAH2 inh	PAFAH1B3 inh	PAFAH1B2 inh	PME-1 primary	pPAFAH confirm
CCCNS(=O)(=O)c1ccc(N2CCCC2=O)c([N+](=O)[O-])c1	i	i	i	i	i	i	nt
Cc1cccc(N2CCN(C(=O)c3ccc4nc(N5CCCCC5)sc4c3)CC2)c1C	i	40	i	i	i	i	i
Cc1cc(NC(=O)COC(=O)c2cccc(O)c2)no1	i	i	i	i	i	i	nt
O=C(O)/C(=C\c1ccc(Cl)c([N+](=O)[O-])c1)c1ccc(S(=O)(=O)N2CCCC2)s1	nt	i	i	i	i	i	nt
NC(=O)c1cc([N+](=O)[O-])ccc1NCc1ccc(O)cc1	i	i	i	i	i	i	nt
COc1ccc(C(CNC(=O)c2cccc(S(=O)(=O)Nc3ccc(F)cc3)c2)N2CCCCC2)cc1 (centres undefined)	nt	nt	i	i	i	nt	nt
CN(CC(=O)Nc1ccc(Cl)c(C(F)(F)F)c1)C(=O)CCNC(=O)c1ccco1	i	i	i	i	i	i	nt
CCOc1cccc(NC(=O)/C(C#N)=C\c2cn(CC(=O)O)c3ccccc23)c1	i	i	i	i	i	i	nt
CC(OC(=O)c1ccc(NC(=O)CC#N)cc1)C(=O)Nc1nc(-c2ccccc2)cs1 (centres undefined)	i	53	i	i	i	i	i
O=C(N/N=C/c1cc(Br)cc([N+](=O)[O-])c1O)c1ccc(NC(=O)c2ccc(F)cc2)cc1	i	38	i	i	i	i	55
O=C(/C=C/c1cc[n+](CC(=O)c2ccc3cccc4c3c2CC4)cc1)c1ccc2cccc3c2c1CC3	i	71	i	i	i	i	86
CNC(=O)c1ccc(NC(=O)CC2SC(N3CCCC3)=NC2=O)cc1 (centres undefined)	nt	i	i	i	i	i	nt
O=C(COC(=O)COc1ccccc1)NCCc1ccccc1	i	i	i	i	i	i	nt
Oc1cccc(C=NCc2ccccc2)c1O	i	57	i	i	i	i	i
O=C(Nc1nc2c(s1)CN(Cc1ccccc1)CC2)c1c(F)cccc1F	i	62	i	i	i	i	i
CCN(C1CCCCC1)S(=O)(=O)c1ccc(S(=O)(=O)NCc2ccncc2)cc1	i	i	i	i	i	i	nt
Cc1c(C(=O)NCCC2=CCCCC2)sc2ncnc(N3CCCCC3C)c12 (centres undefined)	i	i	i	i	i	i	nt
COc1ccc(NC(=O)COC(=O)c2ccc3ccccc3n2)cc1	nt	i	i	i	i	i	nt
O=C(Oc1ccnc2cc(Cl)ccc12)N1CCOCC1	i	40	i	i	i	i	37
CCOC(=O)C1CCCN(C(=O)c2cc(-c3ccco3)nc3ccccc23)C1 (centres undefined)	nt	49	i	i	i	nt	40
CCNc1ccc(Br)cc(C(=O)/C=C/c2ccc(Cl)cc2Cl)c1=O	i	66	33	i	i	i	34
